Among all 410,000 compounds or so, about 18,000 (4.4%) were called active. Roughly 7% stayed inconclusive and do not appear here. No stated cut-off is given here; in the data, active means activity change below about -60%; inconclusive means no clear call, values can overlap the other calls; inactive means above about -39%. The entries come from a sample that favours actives as a whole.
Test: qHTS Assay for inhibitors of the human cytomegalovirus (HCMV)
Details: HFF cells, HCMV-luciferase reporter, 72 h; at 57.5 µM; hits give low values
Summary of the method: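 Two compound doses tested in HFFs infected with HCMV-luciferase, MOI 1 PFU/cell, 72 h at 37C. Lysate luminescence read with OneGlo; data normalized against buffer-only and 10uM Salinomycin inhibitor controls.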
With Cc1ccccc1CNC(=O)CCCn1nc(C)c2sc3ccccc3c2c1=O the activity change, negative = inhibition was 14.7% (inactive). For O=c1c2ccccc2nc(-c2ccccc2)n1-c1ccccn1, the activity change, negative = inhibition was -62.3% (active). For COc1ccc(N(C)C(=O)C2CCN(S(=O)(=O)c3cc(Br)cc4c3N(C(C)=O)CC4)CC2)cc1, the activity change, negative = inhibition was 8.13% (inactive). For Cc1ccc(NC(=O)CS(=O)CC(=O)N(c2ccccc2)C(C)C(=O)NC2CCCC2)cc1 (stereo not drawn), the activity change, negative = inhibition was 4.37% (inactive). With CCOC(=O)c1c(S(=O)(=O)NCC(=O)Nc2ccc(Cl)c(C(F)(F)F)c2)c(C)n(C)c1C the activity change, negative = inhibition was -27.1% (inactive). With O=C(Nc1cccn(Cc2c(Cl)cccc2Cl)c1=O)c1ccc(Cl)cc1 the activity change, negative = inhibition was -83.3% (active). For CCOc1ccc(CNC(=O)C2CCN(c3nnc(-n4cccc4CNc4ccc(C)cc4)s3)CC2)cc1OC, the activity change, negative = inhibition was -18.2% (inactive). With COc1ccc(N2CCN(Cc3nc4c(c(=O)[nH]c(=O)n4C)n3Cc3ccc(Cl)cc3)CC2)cc1 the activity change, negative = inhibition was -12.8% (inactive). In the case of CCOc1ccc(CCN2C(=O)C(=O)N([C@@H](CC(C)C)CN3CCC[C@H]3CN3C(=O)C(=O)NC[C@@H]3Cc3ccccc3)C[C@@H]2CC(C)C)cc1, the activity change, negative = inhibition is reported as -7.85% (inactive). In the case of Cc1ccc(CCN2CC(C(=O)NCCc3ccccc3)CC2=O)cc1 (stereo not drawn), the activity change, negative = inhibition is reported as -5.82% (inactive). With CCc1cccc(NC(=O)CN(C)S(=O)(=O)c2ccc3[nH]c4c(c3c2)CCCC4)c1 the activity change, negative = inhibition was 3.8% (inactive). With Fc1ccccc1-c1noc2nc(OCc3ccc(OC(F)F)cc3)ccc12 the activity change, negative = inhibition was 7.83% (inactive). In the case of Cc1cc(OC(C)C(=O)Nc2sc3c(c2C(N)=O)CCCC3)ccc1Cl (stereo not drawn), the activity change, negative = inhibition is reported as -5.13% (inactive). For OC(c1ccccc1)(c1ccccc1)C1CCN(CCCOc2ccccc2)CC1, the activity change, negative = inhibition was 2.18% (inactive). With COCCn1c(C)cc(C(=O)COC(=O)CNC(=O)c2ccco2)c1C the activity change, negative = inhibition was 0% (inactive). For CSc1ccccc1NC(=O)CCS(=O)(=O)c1nc(-c2cccs2)cc(C(F)(F)F)n1, the activity change, negative = inhibition was 3.11% (inactive). For CC(C)(C)[C@H]1C=C(C(=O)NCc2ccccc2)O[C@@H](OCc2ccc(CO)cc2)C1, the activity change, negative = inhibition was -2.88% (inactive). In the case of CCCN1CCN(CCCNC(=O)Cn2nc(CC)n3c(cc4occc43)c2=O)CC1, the activity change, negative = inhibition is reported as 35.8% (inactive). In the case of O=C(NCc1ccc2c(c1)CCN2C(=O)c1ccccc1)c1ccccc1, the activity change, negative = inhibition is reported as 13.7% (inactive). For CCCc1cc(=O)[nH]c(SCC(=O)N2C(C)CCCC2C)n1 (stereo not drawn), the activity change, negative = inhibition was 24.9% (inactive). For Cc1ccc(S(=O)(=O)N2CCc3cc(C(=O)Nc4ccc(Cl)cc4C)ccc32)cc1, the activity change, negative = inhibition was 0.154% (inactive). With CCCN1C(=O)C(O)(CC(=O)c2ccc(CC)cc2)c2cc(Br)ccc21 (stereo not drawn) the activity change, negative = inhibition was -70.2% (active). In the case of COc1ccc(OC)c(Cc2cnc3nc(N)nc(N)c3c2C)c1, the activity change, negative = inhibition is reported as -98.1% (active). With Cc1cc(NC(=O)CC(C)C)cc(-c2nc3ncccc3o2)c1O the activity change, negative = inhibition was 5.83% (inactive). For O=S(=O)(Nc1ccc(-c2ccc(N3CCOCC3)nn2)cc1)c1cc(Cl)ccc1Cl, the activity change, negative = inhibition was -19.8% (inactive). With Cc1coc(C)c1C(=O)CC1(O)C(=O)N(C)c2ccc(Cl)cc21 (stereo not drawn) the activity change, negative = inhibition was 0% (inactive). With CCc1ccccc1N1C(=O)CN(S(=O)(=O)CC)CC1(C)C(=O)NC1CCCCC1 (stereo not drawn) the activity change, negative = inhibition was 0% (inactive). With COc1cccc2c(C)c(C(=O)O)[nH]c12 the activity change, negative = inhibition was -2.81% (inactive). In the case of CC(=O)N1c2ccc(S(=O)(=O)N3CCCCCC3)cc2CC1C(=O)NCc1ccccc1C (stereo not drawn), the activity change, negative = inhibition is reported as 8.34% (inactive). In the case of Cc1ccc(C(=O)CC2(O)C(=O)N(CCc3ccccc3)c3ccc(Br)cc32)cc1 (stereo not drawn), the activity change, negative = inhibition is reported as -97.7% (active). For Cc1ccc(C)c2sc(NC(=O)c3ccc(S(=O)(=O)N4CCCC4)cc3)nc12, the activity change, negative = inhibition was 37.4% (inactive). With CCOC(=O)c1c(C)oc2nc(C)nc(N3CCN(c4ccc(OC)cc4)CC3)c12 the activity change, negative = inhibition was -14.4% (inactive). With O=c1[nH]c2ccccc2n1C1CCN(C(c2ccccc2)c2nnnn2Cc2ccccc2)CC1 (stereo not drawn) the activity change, negative = inhibition was -93.7% (active). In the case of Cn1cnc2c1c(=O)n(Cc1ccccc1C#N)c(=O)n2C, the activity change, negative = inhibition is reported as -66.7% (active). In the case of Cc1cccc(OP(=O)(Oc2cccc(C)c2)OC(c2ccccc2)C(F)(F)F)c1 (stereo not drawn), the activity change, negative = inhibition is reported as 19.6% (inactive). In the case of COc1ccccc1-c1cc(C(F)(F)F)nc(S(=O)(=O)CCCC(=O)Nc2ccc(F)cc2F)n1, the activity change, negative = inhibition is reported as -93% (active). For N#Cc1cccc(NC(=O)C2CCCN(C(=O)c3ccc(Cl)cc3)C2)c1 (stereo not drawn), the activity change, negative = inhibition was -66% (active). With COc1ccc(C(=O)c2c3ccc([N+](=O)[O-])cc3[n+]([O-])n2CCCN)cc1 the activity change, negative = inhibition was -65.8% (active). In the case of CCOc1ccc(CNCc2c(C(=O)O)c(C)n(Cc3cccc(OC)c3)c2C)cc1OC, the activity change, negative = inhibition is reported as -14.2% (inactive). For S=C(NCCC1=CCCCC1)Nc1ccccc1, the activity change, negative = inhibition was -67% (active). With O=C(NCc1ccc2c(c1)CCN2C(=O)c1ccccc1)Nc1cc(F)ccc1F the activity change, negative = inhibition was -84.8% (active). In the case of CC1CCN(C(=O)c2ccc(S(=O)(=O)Cc3cc(F)ccc3F)c([N+](=O)[O-])c2)CC1, the activity change, negative = inhibition is reported as -83.1% (active). With COc1ccc2c(c1)C(NS(=O)(=O)OCC(Cl)(Cl)Cl)CCC2 (stereo not drawn) the activity change, negative = inhibition was -21% (inactive). In the case of CCOC(=O)c1ccccc1NC(=O)c1nn(-c2ccc(OC)c(Cl)c2)c(=O)c2c1c1ccccc1n2C, the activity change, negative = inhibition is reported as 11.6% (inactive). For O=C1COCc2cc(-c3cccc(F)c3)ccc2N1CCN1CCOCC1, the activity change, negative = inhibition was -29.7% (inactive). In the case of C[C@@H]1CN([C@@H](C)CO)C(=O)CCCn2nncc2CO[C@H]1CN(C)C(=O)Nc1ccc(C(F)(F)F)cc1, the activity change, negative = inhibition is reported as 8.54% (inactive). In the case of CCC1Oc2ccc(Cl)cc2N(CC(=O)O)C1=O (stereo not drawn), the activity change, negative = inhibition is reported as -13.4% (inactive). With CC(=O)Nc1ccc(S(=O)(=O)N(C)CC(=O)NCCC2=CCCCC2)cc1 the activity change, negative = inhibition was -7.2% (inactive). In the case of COc1ccc(NC(=O)CN2C(=O)C(c3ccccc3)=NC23CCCCCC3)cc1OC, the activity change, negative = inhibition is reported as -13.9% (inactive). For O=C(Nc1cccc(Cl)c1)C1CCCN(c2cnccn2)C1 (stereo not drawn), the activity change, negative = inhibition was -9.65% (inactive). With COc1cc(C2OC(c3cc(OC)c(OC)c(OC)c3)C(C)C2C)cc(OC)c1OC (stereo not drawn) the activity change, negative = inhibition was 54.8% (inactive). For CC(C)c1ccc(CN2C(=O)C(n3ccc4ccccc43)c3cccc(F)c32)cc1 (stereo not drawn), the activity change, negative = inhibition was -19.8% (inactive). In the case of O=C(Cc1ccc(NC(=O)C2CCCN(C(=O)C3CCCCC3)C2)cc1)Nc1cccc(C(=O)N2CCCCC2)c1 (stereo not drawn), the activity change, negative = inhibition is reported as 1.06% (inactive).

Source: PubChem BioAssay AID1259415 (National Center for Advancing Translational Sciences (NCATS), 2018)
On the % scale 0 is the no-effect control and ±100 the full control effect.
